Results as given in the supplement of paper PMC12350171.
Where a name gives a salt, the structure may show the parent alone.

Legend:
Details in all cases: 20 µM
[1] = test system: Haemophilus parainfluenzae; assay: growth AUC normalised to DMSO control (fraction of control); higher = less growth inhibition, active = hit call of the paper
Outline: (§1)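 Pathogens passaged twice anaerobically were inoculated at a starting OD578 of 0.01 into pre-reduced mGAM plates with drug at 20 μM and 1% DMSO, sealed with breathable membranes. Haemophilus parainfluenzae medium was supplemented with hemin and NAD. OD578 was read hourly for 24 h, with three biological replicates. Growth-curve AUC was computed by the trapezoidal rule up to the exponential-to-stationary transition and normalised to DMSO controls on the same plate.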

[2] = test system: Salmonella enterica typhimurium; assay: as above
Outline: as §1

Shigella flexneri = assay: as above
Outline: as §1

Vibrio cholerae = assay: as above
Outline: as §1

[3] = test system: Yersinia pseudotuberculosis; assay: as above
Outline: as §1

P. vulgatus RND KO = assay: growth AUC normalised to DMSO control (median) (fraction of control); higher = less growth inhibition, active = hit call of the paper
Outline: (§2)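 In 96-well plates of mGAM seeded at OD578 0.01, strains that had been passaged twice overnight without oxygen were exposed to approved-drug library compounds at 20 μM with 1% DMSO. Hourly OD578 readings were taken for 24 h in an anaerobic incubator. The trapezoidal-rule area under the curve, with curves truncated at entry into stationary phase, was expressed relative to same-plate vehicle wells as the median of three biological replicates.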

P. vulgatus WT = assay: as above
Outline: as §2

[4] = test system: S. enterica typhimurium WT; assay: as above
Outline: as §2

[5] = test system: S. enterica typhimurium tolC KO; assay: as above
Outline: as §2
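Wherever growth AUC normalised to DMSO control (median) is given: active when median AUC fell below 0.1.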

Row | Compound | growth AUC normalised to DMSO control [1] | growth AUC normalised to DMSO control [2] | growth AUC normalised to DMSO control (Shigella flexneri) | growth AUC normalised to DMSO control (Vibrio cholerae) | growth AUC normalised to DMSO control [3] | growth AUC normalised to DMSO control (P. vulgatus RND KO) | growth AUC normalised to DMSO control (P. vulgatus WT) | growth AUC normalised to DMSO control [4] | growth AUC normalised to DMSO control [5]
1 | CCn1cc(C(=O)O)c(=O)c2cc3c(cc21)OCO3 [Oxolinic acid] | 0.0639 (active) | 0.0132 (active) | 0.0542 (active) | 0.0353 (active) | 0.0367 (active) | 0.951 (inactive) | 0.922 (inactive) | 0.0291 (active) | 0.0105 (active)
2 | CC(C)c1c(CN(C)C(C)Cc2ccccc2)n(C)n(-c2ccccc2)c1=O (stereo not given) [Famprofazone] | 0.971 (inactive) | 0.997 (inactive) | 1.03 (inactive) | 0.965 (inactive) | 1 (inactive) | 0.992 (inactive) | 1 (inactive) | 1.01 (inactive) | 0.871 (inactive)
3 | C[C@]12CC[C@H]3[C@@H](CCC4=CC(=O)CC[C@@H]43)[C@@H]1CC[C@@H]2O [Nandrolone] | 1.99 (inactive) | 0.995 (inactive) | 0.981 (inactive) | 0.967 (inactive) | 0.981 (inactive) | 0.999 (inactive) | 1.03 (inactive) | 1.01 (inactive) | 0.981 (inactive)
4 | C[N+]1(C)CCCC(OC(=O)C(O)(c2ccccc2)c2ccccc2)C1 (stereo not given) [Mepenzolate bromide] | 0.915 (inactive) | 1.01 (inactive) | 0.986 (inactive) | 0.947 (inactive) | 1 (inactive) | 1.02 (inactive) | 1.05 (inactive) | 1.01 (inactive) | 0.996 (inactive)
5 | CCC1(C)CC(=O)NC(=O)C1 [Bemegride] | 1.02 (inactive) | 1.02 (inactive) | 1.01 (inactive) | 1.05 (inactive) | 1.01 (inactive) | 1.03 (inactive) | 1.08 (inactive) | 1.02 (inactive) | 1.01 (inactive)
6 | COc1cccc(C2(O)CCCCC2CN(C)C)c1 (stereo not given) [Tramadol hydrochloride] | 0.971 (inactive) | 0.98 (inactive) | 0.992 (inactive) | 0.983 (inactive) | 0.994 (inactive) | 0.988 (inactive) | 0.989 (inactive) | 0.986 (inactive) | 0.986 (inactive)
7 | CC(NC(C)(C)C)C(=O)c1cccc(Cl)c1 (stereo not given) [Bupropion hydrochloride] | 1.01 (inactive) | 1 (inactive) | 1.05 (inactive) | 1.05 (inactive) | 1.01 (inactive) | 1.03 (inactive) | 1.03 (inactive) | 0.996 (inactive) | 1 (inactive)
8 | CC(Cc1ccccc1)NCCC(c1ccccc1)c1ccccc1 (stereo not given) [Prenylamine lactate] | 1.05 (inactive) | 1.01 (inactive) | 1.07 (inactive) | 1.02 (inactive) | 1.02 (inactive) | 1.04 (inactive) | 1.04 (inactive) | 0.993 (inactive) | 0.97 (inactive)
9 | CC(C)(C)NCC(O)c1cc(Cl)c(N)c(Cl)c1 (stereo not given) [Clenbuterol hydrochloride] | 0.984 (inactive) | 0.958 (inactive) | 0.979 (inactive) | 0.992 (inactive) | 0.993 (inactive) | 0.981 (inactive) | 1.01 (inactive) | 1 (inactive) | 0.992 (inactive)
10 | CN1C[C@H](C(=O)N[C@]2(C)O[C@@]3(O)[C@@H]4CCCN4C(=O)[C@H](Cc4ccccc4)N3C2=O)C[C@@H]2c3cccc4[nH]cc(c34)C[C@H]21 [Dihydroergotamine tartrate] | 1.04 (inactive) | 0.978 (inactive) | 0.994 (inactive) | 1.02 (inactive) | 1.01 (inactive) | 0.989 (inactive) | 0.996 (inactive) | 1 (inactive) | 0.984 (inactive)
11 | CC(=O)O[C@H]1C[C@H](O[C@H]2[C@@H](O)C[C@H](O[C@H]3[C@@H](O)C[C@H](O[C@H]4CC[C@@]5(C)[C@H](CC[C@@H]6[C@@H]5C[C@@H](O)[C@]5(C)[C@@H](C7=CC(=O)OC7)CC[C@]65O)C4)O[C@@H]3C)O[C@@H]2C)O[C@H](C)[C@H]1O[C@@H]1O[C@H](CO)[C@@H](O)[C@H](O)[C@H]1O [Lanatoside C] | 1.04 (inactive) | 1.01 (inactive) | 1.01 (inactive) | 1.02 (inactive) | 0.984 (inactive) | 1.01 (inactive) | 1.06 (inactive) | 1.01 (inactive) | 0.997 (inactive)
12 | S=C(NC1CCCCC1)N1CCC(c2cnc[nH]2)CC1 [Thioperamide maleate] | 0.976 (inactive) | 0.98 (inactive) | 0.957 (inactive) | 0.97 (inactive) | 0.991 (inactive) | 1 (inactive) | 1.01 (inactive) | 0.997 (inactive) | 0.996 (inactive)
13 | CC(C)CC(N(C)C)C1(c2ccc(Cl)cc2)CCC1 (stereo not given) [Sibutramine hydrochloride] | 0.969 (inactive) | 1 (inactive) | 0.971 (inactive) | 0.967 (inactive) | 1 (inactive) | 1.02 (inactive) | 1.02 (inactive) | 1 (inactive) | 0.999 (inactive)
14 | C[C@]12CC[C@H](O)C[C@H]1CC[C@@H]1[C@@H]2CC[C@]2(C)[C@@H](C3=CC(=O)OC3)CC[C@]12O [Digitoxigenin] | 1 (inactive) | 1 (inactive) | 0.981 (inactive) | 0.973 (inactive) | 0.995 (inactive) | 0.989 (inactive) | 0.968 (inactive) | 0.995 (inactive) | 1 (inactive)
15 | CC(=O)[C@H]1CC[C@H]2[C@@H]3CC[C@H]4C[C@H](O)CC[C@]4(C)[C@H]3C(=O)C[C@]12C [Alfaxalone] | 1 (inactive) | 0.999 (inactive) | 0.973 (inactive) | 0.964 (inactive) | 1.01 (inactive) | 0.996 (inactive) | 0.996 (inactive) | 1 (inactive) | 0.911 (inactive)
16 | CC[N+]1(C)CCCC(OC(=O)C(O)(c2ccccc2)c2ccccc2)C1 (stereo not given) [Pipenzolate bromide] | 0.996 (inactive) | 0.993 (inactive) | 0.977 (inactive) | 0.998 (inactive) | 1.01 (inactive) | 1 (inactive) | 1.02 (inactive) | 1 (inactive) | 0.999 (inactive)
17 | C[C@]12CCC(=O)C(O)=C1CC[C@@H]1[C@@H]2CC[C@]2(C)C(=O)CC[C@@H]12 [Formestane] | 1.01 (inactive) | 1.03 (inactive) | 1 (inactive) | 1.01 (inactive) | 0.997 (inactive) | 0.976 (inactive) | 0.982 (inactive) | 0.997 (inactive) | 0.927 (inactive)
18 | C=C1CC[C@@]2(O)[C@H]3Cc4ccc(O)c5c4[C@@]2(CCN3CC2CC2)[C@H]1O5 [Nalmefene hydrochloride] | 0.969 (inactive) | 1.01 (inactive) | 1.03 (inactive) | 1.02 (inactive) | 1.03 (inactive) | 1 (inactive) | 1.03 (inactive) | 1 (inactive) | 1.01 (inactive)
19 | c1ccc2c(c1)OCC(C1=NCCN1)O2 (stereo not given) [Idazoxan hydrochloride] | 1.01 (inactive) | 1.02 (inactive) | 1.02 (inactive) | 1.02 (inactive) | 0.982 (inactive) | 0.997 (inactive) | 0.98 (inactive) | 0.999 (inactive) | 0.998 (inactive)
20 | COc1ccc(OC)c(C(O)C(C)N)c1 (stereo not given) [Methoxamine hydrochloride] | 1 (inactive) | 1.01 (inactive) | 0.984 (inactive) | 1.01 (inactive) | 0.991 (inactive) | 0.987 (inactive) | 0.0385 (active) | 1.01 (inactive) | 0.999 (inactive)
21 | CC(C)N(CCC(C(N)=O)(c1ccccc1)c1ccccn1)C(C)C (stereo not given) [Disopyramide] | 0.997 (inactive) | 0.993 (inactive) | 0.988 (inactive) | 0.983 (inactive) | 0.996 (inactive) | 1 (inactive) | 0.998 (inactive) | 1 (inactive) | 0.983 (inactive)
22 | CN[C@@H]1[C@@H](O)[C@@H](O[C@@H]2[C@@H](O)[C@H](O[C@H]3O[C@H](CN)CC[C@H]3N)[C@@H](N)C[C@H]2N)OC[C@]1(C)O.CN[C@@H]1[C@@H](O)[C@@H](O[C@@H]2[C@@H](O)[C@H](O[C@H]3O[C@H]([C@@H](C)N)CC[C@H]3N)[C@@H](N)C[C@H]2N)OC[C@]1(C)O.CN[C@@H]1[C@@H](O)[C@@H](O[C@@H]2[C@@H](O)[C@H](O[C@H]3O[C@H]([C@@H](C)NC)CC[C@H]3N)[C@@H](N)C[C@H]2N)OC[C@]1(C)O [Gentamicine sulfate] | 0.864 (inactive) | 1 (inactive) | 1.02 (inactive) | 1.04 (inactive) | 1.02 (inactive) | 1.05 (inactive) | 1.02 (inactive) | 1 (inactive) | 1 (inactive)
23 | C[C@]12CC[C@H](O)C[C@@H]1CC[C@@H]1[C@@H]2CC[C@]2(C)C(=O)CC[C@@H]12 [Epiandrosterone] | 1 (inactive) | 0.987 (inactive) | 0.99 (inactive) | 1.19 (inactive) | 0.997 (inactive) | 1 (inactive) | 1.03 (inactive) | 1 (inactive) | 0.951 (inactive)
24 | C#CCN(C)[C@H](C)Cc1ccccc1 [Selegiline hydrochloride] | 0.985 (inactive) | 1.02 (inactive) | 1.05 (inactive) | 1.01 (inactive) | 1.03 (inactive) | 1.03 (inactive) | 1.05 (inactive) | 1 (inactive) | 1.01 (inactive)
25 | N[C@@H]1C[C@H]1c1ccccc1 [Tranylcypromine hydrochloride] | 1.04 (inactive) | 0.999 (inactive) | 1 (inactive) | 1.01 (inactive) | 0.959 (inactive) | 1.01 (inactive) | 1.05 (inactive) | 1.01 (inactive) | 1 (inactive)
